A selection: hits, their analogues and other compounds. The true share with any hit is near 1.2%.
NOD2 RIPK2 PPI = NOD2-RIPK2 protein interaction inhibition. actives 0.38% (n = 360,000). CHO BLA complementation NOD2-RIPK2, CCF4 ratio. inhibition, % at 4.98 µM; in the data active = inhibition above about 21%
GC-B act = GC-B (human) receptor activation. P20594. HEK293-GC-B cells, CNP EC30, cGMP TR-FRET; 0% at EC30 CNP, 100% saturating CNP. activation, % at 10 µM. actives 0.11% (n = 370,000). AID 1920062;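 active = activation at 10 µM reaching about 35% in either raw or pattern-adjusted values, limit read from the data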
Target sequence (P20594 whole entry, looked up): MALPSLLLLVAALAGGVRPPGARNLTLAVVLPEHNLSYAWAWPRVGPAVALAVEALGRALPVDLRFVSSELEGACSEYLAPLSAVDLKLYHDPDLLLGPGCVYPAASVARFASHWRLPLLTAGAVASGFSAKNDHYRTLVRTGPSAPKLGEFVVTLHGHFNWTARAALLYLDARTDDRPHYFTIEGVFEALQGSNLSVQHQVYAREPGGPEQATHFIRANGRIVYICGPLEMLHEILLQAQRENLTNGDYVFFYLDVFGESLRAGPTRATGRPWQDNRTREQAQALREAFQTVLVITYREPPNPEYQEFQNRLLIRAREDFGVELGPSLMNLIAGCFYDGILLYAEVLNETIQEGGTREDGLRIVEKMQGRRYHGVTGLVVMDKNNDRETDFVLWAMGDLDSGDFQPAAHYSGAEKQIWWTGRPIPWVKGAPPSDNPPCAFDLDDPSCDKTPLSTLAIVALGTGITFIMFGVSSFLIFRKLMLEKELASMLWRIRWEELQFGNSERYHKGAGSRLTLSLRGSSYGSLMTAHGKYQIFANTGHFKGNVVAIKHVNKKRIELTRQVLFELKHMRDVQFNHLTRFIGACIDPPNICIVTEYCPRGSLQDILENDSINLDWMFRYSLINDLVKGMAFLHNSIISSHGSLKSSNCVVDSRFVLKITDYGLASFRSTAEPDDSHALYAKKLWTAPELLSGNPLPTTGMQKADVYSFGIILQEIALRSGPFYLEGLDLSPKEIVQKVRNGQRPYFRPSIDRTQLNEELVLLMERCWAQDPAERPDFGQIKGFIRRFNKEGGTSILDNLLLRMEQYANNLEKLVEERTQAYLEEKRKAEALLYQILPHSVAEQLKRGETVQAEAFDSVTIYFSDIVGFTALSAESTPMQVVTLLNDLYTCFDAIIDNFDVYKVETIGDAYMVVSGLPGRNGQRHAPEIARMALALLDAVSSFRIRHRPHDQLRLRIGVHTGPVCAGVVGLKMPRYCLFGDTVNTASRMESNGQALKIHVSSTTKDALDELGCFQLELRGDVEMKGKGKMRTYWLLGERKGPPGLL
TLR9-MyD88 inh = TLR9-MyD88 interaction inhibition; actives 0.21% (n = 340,000); inhibition, % at 4.98 µM; CHO BLA complementation TLR9-MyD88, CCF4 FRET ratio; Q9NR96+Q99836; AID 504734;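 active = inhibition above the mean over all tested compounds plus 3 SD, cut at about 21% in these data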
TLR4-MyD88 BLA = blocks binding of human TLR4 to MyD88. O00206+Q99836. HeLa CL3-4 TLR4/MyD88 BLA complementation, FRET ratio. inhibition, % at 8.4 µM. actives 0.18% (n = 200,000); in the data active = inhibition above about 25%
GC-A act = GC-A (human) enzyme activation; P16066; activation, % at 10 µM; actives 0.14% (n = 370,000); AID 1671463; HEK293 GC-A cells, cGMP TR-FRET, EC30 ANP; 0% at EC30 ANP, 100% saturating ANP; in the data active = activation above about 40%
Neddylation inh = inhibitors of human cullin neddylation; P61081+Q13564; TR-FRET cullin neddylation, biochemical; AID 651699; actives 0.58% (n = 360,000); inhibition, % at 25 µM; in the data active = inhibition above about 36%
TLR4-MyD88 conf = confirmation of human TLR4-MyD88 binding inhibitors. HeLa CL3-4 BLA complementation, CCF4 FRET ratio. actives 50% (n = 350). shares compounds with TLR4-MyD88 BLA. inhibition, % at 8.4 µM. AID 941;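 active = mean inhibition across three repeat runs above about 25% carried over from the earlier screen, limit read from the data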
BLA inhibitor ct = beta-lactamase inhibition flagged in TLR4-MyD88 counter-screen; shares compounds with TLR4-MyD88 BLA; HeLa BLA reporter, CCF4 FRET ratio; inhibition, % at 8.4 µM; actives 63% (n = 350); AID 1237;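 active = mean inhibition over three repeats above about 26% taken from the earlier screen, limit read from the data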;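 note: HeLa cells stably expressing beta-lactamase reporter as counterscreen for TLR4-MyD88 inhibitors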
TLR9-MyD88 conf = confirmation of human TLR9-MyD88 binding inhibitors. actives 51% (n = 680). AID 540250. inhibition, % at 4.98 µM. shares compounds with TLR9-MyD88 inh. CHO TLR9/MyD88 BLA complementation, CCF4 FRET ratio;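 active = mean inhibition across three repeats above about 21% taken from the earlier screen, limit read from the data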;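 note: blue over green emission ratio reports constitutive TLR9 MyD88 association via BLA complementation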
BLA counter-1 = non-selective beta-lactamase inhibitors in TLR9-MyD88 counter-screen | inhibition, % at 4.98 µM | shares compounds with TLR9-MyD88 inh | CHO-BLA cells, CCF4 FRET ratio, BLA reporter | actives 7% (n = 680);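 active = mean inhibition above a 50% cutoff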;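 note: counterscreen of TLR9-MyD88 hits on CMV-driven BLA in CHO-K1 cells; higher means less blue over green ratio so more BLA blockade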
TLR9 CHO cytotox = CHO cell toxicity counter-screen for TLR9-MyD88 inhibitors; shares compounds with TLR9-MyD88 inh; TLR9-MyD88 CHO cells cytotoxicity, luminescence; inhibition, % at 4.98 µM; actives 39% (n = 680); in the data active = inhibition above about 11%
NOD2-RIPK2 conf = confirmation of human NOD2-RIPK2 interaction inhibitors. shares compounds with NOD2 RIPK2 PPI. CHO cells, NOD2-RIPK2 BLA complementation, CCF4 FRET. inhibition, % at 4.98 µM. actives 70% (n = 1,200);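 active = mean inhibition across replicates above a set limit taken from the earlier primary screen, cut at about 21% in these data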
BLA counter-2 = counter-screen for NOD2-RIPK2 interaction inhibitors: BLA reporter; shares compounds with NOD2 RIPK2 PPI; CHO BLA reporter, CCF4 FRET ratio, counterscreen; inhibition, % at 4.98 µM; actives 57% (n = 1,200); AID 624371;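 active = mean inhibition above the low-control mean inhibition plus three low-control SD, cut at about 11% in these data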
Of the large screens only hits and unclear results are named; the others gave an inactive call (follow-up assays come after a bar, where shown).

COc1ccc(NC(=O)c2cnn(-c3ccccc3)c2C)cc1	none (no result: TLR4-MyD88 BLA)
O=[N+]([O-])c1ccc(-c2ccc(/C=N/Nc3nc(NCc4ccccc4)nc(N4CCOCC4)n3)o2)cc1	TLR9-MyD88 inh 36, TLR4-MyD88 BLA 55 | TLR4-MyD88 conf 47 | BLA inhibitor ct 76 | TLR9-MyD88 conf 29 | BLA counter-1 inactive | TLR9 CHO cytotox inactive
COc1ccc(NC(=O)CN(C)C(=O)c2cc(-c3ccc(Cl)cc3)nc3ccccc23)cc1	none (no result: TLR4-MyD88 BLA)
CN(C(=O)CNC(=O)c1ccccc1OCC(=O)Nc1ccc(I)cc1)c1ccccc1	none (no result: NOD2 RIPK2 PPI, TLR9-MyD88 inh, TLR4-MyD88 BLA, Neddylation inh)
Cc1ccc(-n2ncc(Br)c(Br)c2=O)cc1	NOD2 RIPK2 PPI 32, TLR9-MyD88 inh 24, TLR4-MyD88 BLA 27 (no result: GC-B act, GC-A act) | TLR4-MyD88 conf inactive | BLA inhibitor ct inactive | TLR9-MyD88 conf 27 | BLA counter-1 inactive | TLR9 CHO cytotox 101 | NOD2-RIPK2 conf 45 | BLA counter-2 inactive
COc1ccc(S(N)(=O)=O)cc1C(=O)NCC(C)(C)N1CCOCC1	none (no result: TLR4-MyD88 BLA)
Nc1cccc2c1C(=O)N(CC(=O)NC13CC4CC(CC(C4)C1)C3)C2=O	NOD2 RIPK2 PPI 39, TLR4-MyD88 BLA 31 (not shown: Neddylation inh) | TLR4-MyD88 conf inactive | BLA inhibitor ct 37 | NOD2-RIPK2 conf 44 | BLA counter-2 47
Cc1ccc(-c2nc(N/N=C/c3cccnc3)c3ccccc3n2)cc1	none
CCCCCCn1c(=O)[nH]c2nc3cc(N)c(C)cc3nc2c1=O	NOD2 RIPK2 PPI 42, TLR9-MyD88 inh 32, TLR4-MyD88 BLA 28 | TLR4-MyD88 conf inactive | BLA inhibitor ct 43 | TLR9-MyD88 conf inactive | BLA counter-1 inactive | TLR9 CHO cytotox inactive | NOD2-RIPK2 conf 45 | BLA counter-2 49
CC1(C)CC(=O)C2=C(C1)OC1=C(C(=O)CC(C)(C)C1)C2c1ccc(O)cc1O	NOD2 RIPK2 PPI 67, TLR4-MyD88 BLA 34 | TLR4-MyD88 conf inactive | BLA inhibitor ct inactive | NOD2-RIPK2 conf 79 | BLA counter-2 inactive
Cc1ccc(C(=O)OCn2ncc(Cl)c(Cl)c2=O)cc1	NOD2 RIPK2 PPI 66, TLR9-MyD88 inh 30, TLR4-MyD88 BLA 55 | TLR4-MyD88 conf 62 | BLA inhibitor ct inactive | TLR9-MyD88 conf 27 | BLA counter-1 inactive | TLR9 CHO cytotox 98 | NOD2-RIPK2 conf 85 | BLA counter-2 inactive
O=C(OCCN1C(=O)c2cccc3c(N4CCOCC4)ccc(c23)C1=O)c1ccccc1Cl	NOD2 RIPK2 PPI 53, TLR9-MyD88 inh 40, TLR4-MyD88 BLA 41 | TLR4-MyD88 conf 46 | BLA inhibitor ct 65 | NOD2-RIPK2 conf 54 | BLA counter-2 60
C=CCN1C(=O)[C@@H](CC(=O)NCc2cccs2)[C@]2(C(=O)OC)CCCCC=C12	none (no result: NOD2 RIPK2 PPI, TLR9-MyD88 inh, TLR4-MyD88 BLA, Neddylation inh)
O=[N+]([O-])c1ccc(N/N=C\c2cccn2-c2ccccc2)nc1	NOD2 RIPK2 PPI 46, TLR9-MyD88 inh 34, TLR4-MyD88 BLA 41 | TLR4-MyD88 conf 40 | BLA inhibitor ct 62 | TLR9-MyD88 conf inactive | BLA counter-1 inactive | TLR9 CHO cytotox inactive | NOD2-RIPK2 conf 52 | BLA counter-2 54
CC1NS(=O)(=O)c2cc([N+](=O)[O-])ccc21 (configuration not stated)	none (no result: TLR9-MyD88 inh, TLR4-MyD88 BLA)
COc1cccc(N2CCN(c3ncnc4c3[nH]c3ccccc34)CC2C)c1 (configuration not stated)	none (no result: NOD2 RIPK2 PPI, TLR9-MyD88 inh, Neddylation inh)
O=C(C1=NN(c2ccccc2)C2C(=O)N(c3ccccc3Cl)C(=O)C12)c1ccccc1 (configuration not stated)	NOD2 RIPK2 PPI 42, TLR9-MyD88 inh 28, TLR4-MyD88 BLA 38 | TLR4-MyD88 conf inactive | BLA inhibitor ct 27 | TLR9-MyD88 conf inactive | BLA counter-1 inactive | TLR9 CHO cytotox inactive | NOD2-RIPK2 conf 47 | BLA counter-2 48
c1ccc(-n2ncc3c(NCc4ccccn4)ncnc32)cc1	none
COc1ccc(/C=N\NC(=O)c2cccc([N+](=O)[O-])c2)cc1Cn1cc([N+](=O)[O-])cn1	none (no result: NOD2 RIPK2 PPI, TLR9-MyD88 inh, Neddylation inh)
COC(=O)[C@]12C[C@H](CC(=O)NCC3CCCCC3)C(=O)N(Cc3ccc(Cl)cc3Cl)C1=C[C@H](C(C)(C)C)O[C@@H]2C	none (no result: NOD2 RIPK2 PPI, TLR9-MyD88 inh, TLR4-MyD88 BLA, Neddylation inh)
CCN(CC)c1ccc2cc(-c3nc4ccccc4n3C)c(=O)oc2c1	NOD2 RIPK2 PPI 44, TLR9-MyD88 inh 33, TLR4-MyD88 BLA 49 | TLR4-MyD88 conf 58 | BLA inhibitor ct 87 | TLR9-MyD88 conf 41 | BLA counter-1 inactive | TLR9 CHO cytotox 39 | NOD2-RIPK2 conf 69 | BLA counter-2 75
Cn1c(-c2c(N)n(C3CCCC3)c3nc4ccccc4nc23)nc2ccccc21	NOD2 RIPK2 PPI 29, TLR9-MyD88 inh 40, TLR4-MyD88 BLA 68 (not shown: Neddylation inh) | TLR4-MyD88 conf 69 | BLA inhibitor ct 96 | NOD2-RIPK2 conf 78 | BLA counter-2 83
CCCN(CCC)CC(O)Cn1cc(/C=C/C(=O)c2cccs2)c2ccccc21 (configuration not stated)	NOD2 RIPK2 PPI 39, TLR9-MyD88 inh 40, TLR4-MyD88 BLA 39 | TLR4-MyD88 conf 32 | BLA inhibitor ct 63 | TLR9-MyD88 conf 21 | BLA counter-1 inactive | TLR9 CHO cytotox inactive | NOD2-RIPK2 conf 46 | BLA counter-2 44
COc1ccc(C(=O)c2sc3nc(C)cc(-c4cccs4)c3c2N)cc1	NOD2 RIPK2 PPI 64, TLR9-MyD88 inh 56, TLR4-MyD88 BLA 34 | TLR4-MyD88 conf inactive | BLA inhibitor ct inactive | TLR9-MyD88 conf 45 | BLA counter-1 inactive | TLR9 CHO cytotox inactive | NOD2-RIPK2 conf 37 | BLA counter-2 71
C(#CC1=CCCCC1)CNCc1ccccc1	none (no result: NOD2 RIPK2 PPI, TLR9-MyD88 inh, TLR4-MyD88 BLA, Neddylation inh)
Cc1ccc(NC(=S)NNC(=O)CSc2nnc(SCc3cccc4ccccc34)s2)cc1	none (no result: NOD2 RIPK2 PPI, TLR9-MyD88 inh, TLR4-MyD88 BLA, Neddylation inh)

High-throughput results (PubChem BioAssay)
